This is a sample that favours compounds with a hit; in the whole collection about 4.7% have one here.
D1 agonist – activates the human D1 dopamine receptor | P21728 | HEK293 T-REx D1 cells, calcium flux, agonist mode | activation, % at 2 µM | 360,000 tested, 1% active; note: 0% is about no effect
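Tetracycline-induced HEK293 TREx D1 cells, force-coupled to calcium signalling, were dye-loaded with a no-wash calcium kit. Compound was pin-added after a 10 s baseline. Fluorescence was read kinetically at 1 cycle/s for 180 s, with calcium rises flagged as agonism.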
TRHR ag – agonists of human TRH receptor; TRHR cells, calcium flux fluo-8, FDSS agonist mode; 360,000 tested, 0.18% active; P34981; activation, % at 2 µM; note: 0% is about no effect
Target sequence (P34981 whole entry, looked up): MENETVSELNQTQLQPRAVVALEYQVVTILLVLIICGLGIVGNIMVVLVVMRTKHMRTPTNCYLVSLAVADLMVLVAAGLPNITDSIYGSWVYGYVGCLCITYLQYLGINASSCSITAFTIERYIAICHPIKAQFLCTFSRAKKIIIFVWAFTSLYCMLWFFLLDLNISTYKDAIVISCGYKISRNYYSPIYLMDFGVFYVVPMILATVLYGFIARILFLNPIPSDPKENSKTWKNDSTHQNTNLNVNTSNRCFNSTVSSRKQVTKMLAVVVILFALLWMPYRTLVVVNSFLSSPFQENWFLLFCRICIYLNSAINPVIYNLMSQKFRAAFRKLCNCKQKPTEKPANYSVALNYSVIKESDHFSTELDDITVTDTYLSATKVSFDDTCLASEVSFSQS
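Read-out: compound-evoked intracellular calcium rise in TRHR cells, fluo-8 dye, kinetic FDSS fluorescence at 1 s/cycle following a 10-cycle baseline. Cells cultured overnight before dye loading (30 min–1.5 h, RT).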
TRHR enhancer – TRH receptor (human) allosteric enhancement; 360,000 tested, 0.66% active; TRHR cells, fluo-8 calcium fluorescence, EC20 TRH enhancement; AID 493056; enhancement, % at 2 µM; in the data active = enhancement above about 30%; note: 0% is about no effect
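TRHR-expressing cells loaded with fluo-8 calcium dye were read kinetically (ex 480/em 530) during compound addition, then stimulated with an EC20 of TRH (10 nM final). Enhancement of the Gq-mediated intracellular calcium response was scored.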
D1 antag – human D1 dopamine receptor antagonism. activity change, negative = inhibition, % at 10 µM. HEK293 TREx D1 cells, calcium flux, dopamine EC80; active compounds read low. P21728. AID 504652. 360,000 tested, 3.2% active; in the data active = activity change below about -30%; note: % is set by controls: 0 for no effect and ±100 for the full control effect
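After overnight tetracycline induction at 30 C, force-coupled D1 HEK293 cells took up a no-wash calcium dye at room temperature. Compounds were added and monitored 180 s, and the response to EC80 dopamine was then recorded.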
D1 potentiator – human D1 dopamine receptor positive modulation; P21728; HEK293 TREx D1 cells, calcium flux, dopamine EC20 potentiation; potentiation, % at 10 µM; 360,000 tested, 0.036% active; in the data active = potentiation above about 30%; note: 0% is about no effect
The depositor's hits bear a star; . = not tested or not shown. Cut-off read from the data, not from the text of the source, unless noted: active = activation above about 30%; inactive = the rest.

SMILES	D1 agonist	TRHR ag	TRHR enhancer	D1 antag	D1 potentiator
Cc1ccc(C(=O)N(Cc2ccco2)Cc2sccc2C)cc1	2	-1	-4	5	-1
O=C(Nc1cccc(C(F)(F)F)c1)N1CC2CCCN2c2ccccc21 (stereo not drawn)	1	0	-3	22	-3
Cc1ccc(S(=O)(=O)c2nnn3c2nc(NCc2ccc4c(c2)OCO4)c2sccc23)cc1	1	1	0	7	2
CC1(C(=O)NCCOc2ccccc2Cl)CC1(Cl)Cl (stereo not drawn)	1	0	1	-65*	-5
COCC1CCN(C(=O)c2cc(COc3ccc(-n4cncn4)cc3)on2)CC1	2	-1	-5	-36*	-1
CCN(CC)CCCn1c2c(c(SCC(=O)Nc3nccs3)nc1=O)CCC2	2	0	-6	-56*	0
CCCOc1ccc(Oc2nc(NC)nc(N3CCOCC3)n2)nn1	2	1	0	-5	0
COCCCNC(=O)c1sc2nc3n(c(=O)c2c1C)CCC3	0	0	-2	-3	-1
COc1ccccc1S(=O)(=O)Cc1ccc(C(=O)NCCCN2CCN(c3ccc(F)cc3)CC2)o1	1	0	-1	-62*	-23
CC1CN(c2ccc([N+](=O)[O-])c(NCCOc3ccccc3)c2)CC(C)N1 (stereo not drawn)	17	2	3	-15	-10
C=CCNc1ncnc2c1[nH]c1ccc(Cl)cc12	35*	8	1	.	-2
Cc1ccc(S(=O)(=O)c2nnn3c2nc(NC(C)C)c2cc(Cl)ccc23)cc1C	0	0	-4	-52*	-4
CCOC(=O)N1N=C(c2ccc(OC)cc2)CC1(O)C(F)(F)F (stereo not drawn)	2	0	32*	1	-7
CC(=O)N1CCN(C(=S)Nc2ccc(SC(F)F)cc2)CC1	1	0	-3	-27	-2
CC(=O)c1ccc(N2CCN(C(=O)c3cc4c(s3)CCCC4)CC2)cc1	3	-1	-8	-35*	-6
Cc1c(C(=O)N2CCCCCC2)c(S(=O)(=O)N(Cc2ccccc2)C(C)(C)C)c(C)n1C	1	0	5	-13	5
Cc1c(C(=O)N(C)C)sc2c1c(=O)n(-c1ccc(Cl)c(Cl)c1)c(=O)n2CC(=O)C(C)(C)C	-1	0	3	14	0
CCN(CC)S(=O)(=O)c1cc(NC(=O)c2ccc(Br)s2)ccc1C	27	2	-23	-33*	-3
COc1c(C)cc(Br)cc1C(=O)Nc1ccc(S(N)(=O)=O)cc1	1	-1	-2	-61*	-6
O=S(=O)(Cc1ccccc1Cl)N1CCCC1	0	0	-2	.	1
Cc1ccc(OCC(=O)NNC(=S)NC(=O)C2CC2)c(C)c1	9	1	10	12	5
COc1ccc(S(=O)(=O)n2cccc2)cc1OC	2	-1	4	-35*	-6
O=C(CNC(=O)c1ccc(Br)o1)NCC(=O)OCc1ccccc1	1	0	30*	5	-7
Cc1nc2nc(NC(=O)C(C)(C)C)[nH]n2c(=O)c1Cc1ccccc1	-1	0	-2	3	0
Cc1nc2nc(C)c(NS(=O)(=O)c3ccc(F)cc3)c(=O)n2[nH]1	0	1	-1	0	-2
SMILES	D1 agonist	TRHR ag	TRHR enhancer	D1 antag	D1 potentiator
O=C(CN1C(=O)C(c2ccc(F)cc2)=NC12CCCCCC2)Nc1ccc(F)c(Cl)c1	0	2	2	29	3
CCS(=O)(=O)c1nn2c(N)c(/C=C3/C=CC(=O)C(OC)=C3)c(=O)nc2s1	31*	15	7	13	-3
Nc1ccccc1Sc1ccc(C(=O)c2ccccc2C(=O)O)cc1[N+](=O)[O-]	2	0	-4	0	1
CCOc1ccc(NS(=O)(=O)c2ccc(C(=O)N3CCN(c4ncccn4)CC3)cc2)cc1	21	1	0	-5	4
CN(C(=O)c1ccc(NC(=O)c2ccco2)cc1)c1ccccc1	7	0	2	-14	7
O=C(CNCCc1ccccc1)Nc1ccc(C(=O)N2CCCCC2)cc1	9	1	0	21	-9
COc1ccccc1C(CCNS(=O)(=O)c1ccc(C)cc1)c1ccco1 (stereo not drawn)	42*	0	10	21	-4
CCC(=O)N1CCc2cc(S(=O)(=O)NC(C(=O)NCCc3cccc(C)c3)C(C)C)ccc21 (stereo not drawn)	0	-1	-2	-62*	-2
Cc1cc2c(s1)c1cnn(Cc3c(Cl)cccc3Cl)c(=O)c1n2C	-1	-1	3	20	9
CCC1Oc2ccccc2N(CC(=O)NCCC2=CCCCC2)C1=O (stereo not drawn)	6	-1	-1	-34*	-1
Cc1csc2c(N3CCN(C(=S)Nc4ccc(F)cc4F)CC3)ncnc12	40*	1	4	-42*	-7
CCc1ccccc1NC(=O)Cn1c(=O)nc(-c2ccccc2)c2ccccc21	0	-1	2	-1	0
Cc1ccc(Nc2nc3ccc(C)cc3nc2-n2nc(C)cc2C)c(C)c1	4	1	3	6	9
CC(=O)c1c(C)nc2ccccc2c1N	0	0	-4	9	3
CCOc1ccccc1CNC(=O)C(CC)n1nc(C)c2c(C)n(-c3ccccc3)nc2c1=O (stereo not drawn)	2	-1	-5	0	0
O=[N+]([O-])c1cccc(-c2csc(N/N=C/c3cccc(O)c3)n2)c1	2	1	-1	-43*	-12
COc1ccc(C(CNC(=O)c2nn(-c3ccccc3)c(=O)c3ccccc23)N2CCOCC2)cc1 (stereo not drawn)	5	0	32*	-4	-8
COc1ccc(-c2nc3ccccc3n3c(-c4ccccc4)c4c(=O)n(C)c(=O)n(C)c4c23)cc1OC	0	1	-2	-13	-3
O=C(CSc1ncnc2sccc12)Nc1ccccc1F	2	-1	-9	-5	-2
CN(C(=O)COC(=O)c1cccc(Cl)c1)C1CCS(=O)(=O)C1 (stereo not drawn)	0	2	6	16	-2
CCCCCCCNC(=O)C1(CC2CC(c3ccccc3)=NO2)CCN(C(=O)c2ccccc2)CC1 (stereo not drawn)	6	0	-8	-4	-4
Cc1ccc(Cn2c(=O)n(CCc3ccccc3)c(=O)c3c(C)c(C)sc32)cc1	-1	1	8	-1	2
CCS(=O)(=O)c1nc(S(=O)(=O)c2ccc(C)cc2)c(N2CCC(C)CC2)s1	4	0	-2	-36*	-7
Cc1ccc(-c2nnc(Nc3ccc(OCC(N)=O)cc3)c3ccccc23)cc1S(=O)(=O)N(C)C	6	2	-11	-22	-2

Assay outcomes as filed in PubChem.
